Compounds without any hit were thinned out: in the full panel of roughly 79,000, 15% have a hit. Calls of active or inactive are those of the source. Rule as the data show it: active = growth inhibition above about 70%; inactive = the rest.
Experiments:
[1] = NCI Yeast Anticancer Drug Screen. Data for the rad50 strain (AID 155);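 also: 0% = growth of vehicle-only cultures of the same strain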; conditions: S. cerevisiae rad50 strain growth inhibition, stronger effect = higher value
Outline: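 Relative growth inhibition (compound vs vehicle) was measured in yeast with a defined repair-gene alteration.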

[2] = NCI Yeast Anticancer Drug Screen. Data for the mec2-1 strain (AID 157); conditions: S. cerevisiae mec2-1 strain, stronger effect = higher value
Outline: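 Compounds were applied to mec2-1 yeast cells. Their growth was then compared with that of vehicle-treated cultures to give growth inhibition.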

[3] = NCI Yeast Anticancer Drug Screen. Data for the sgs1 mgt1 strain (AID 161);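 also: 0% = growth of cultures given vehicle only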; conditions: S. cerevisiae sgs1 mgt1 strain, stronger effect = higher value
Outline: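 Growth of a repair-deficient yeast mutant was monitored after compound treatment and expressed as inhibition relative to vehicle-treated cultures.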

[4] = NCI Yeast Anticancer Drug Screen. Data for the cln2 rad14 strain (AID 165);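 also: 0% = growth equal to vehicle treated cultures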; conditions: S. cerevisiae cln2 rad14 strain, stronger effect = higher value
Outline: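 Strain: cln2 rad14 yeast, altered in cell cycle control and DNA damage repair. Read-out: growth inhibition vs vehicle.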

[5] = NCI Yeast Anticancer Drug Screen. Data for the bub3 strain (AID 167); conditions: S. cerevisiae bub3 mutant strain, stronger effect = higher value
Outline: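 Screening used yeast with an engineered genetic alteration affecting cell cycle control. Compound-exposed cultures were compared with vehicle cultures, and reduced growth was taken as inhibition.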

[6] = NCI Yeast Anticancer Drug Screen. Data for the mlh1 rad18 strain (AID 175); conditions: S. cerevisiae mlh1 rad18 strain growth inhibition, stronger effect = higher value
Outline: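 A repair-deficient yeast strain is exposed to test compound, and growth is scored relative to vehicle-treated controls.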

[7] = at 5.0 µM (retest, dose inferred, filed as 0.5)
[8] = at 50.0 µM (retest, dose inferred, filed as 5.0)

Measured: growth inhibition

N#CC(c1ccccc1)c1cccc2ccccc12 (stereo unspecified)
active: [3]; [8] 74%
inactive: [1]; [7] 5% | [1]; [8] 68% | [2]; [7] 3% | [2]; [8] 35% | [3]; [7] 1% | [4]; [7] -4% | [4]; [8] -4% | [5]; [7] 7% | [5]; [8] 59% | [6]; [7] -25% | [6]; [8] 56%

CN(C)C(=O)OC(Cn1cncn1)(Cn1cncn1)c1ccc(Cl)cc1Cl
inactive: [1]; at 50.0 µM unless noted -29.8% | [2]; at 50.0 µM unless noted 13% | [3]; at 50.0 µM unless noted 7.5% | [4]; at 50.0 µM unless noted -10.8% | [5]; at 50.0 µM unless noted 5.1%

Nc1nc(N)c(CCCCc2ccccc2)c(Cc2ccccc2)n1
inactive: [1]; at 50.0 µM unless noted -10.2% | [2]; at 50.0 µM unless noted -10.5% | [3]; at 50.0 µM unless noted -2% | [4]; at 50.0 µM unless noted -40% | [5]; at 50.0 µM unless noted 3.7%

O=C(Cc1ccccc1)c1ccc(O)c(Cl)c1
active: [1]; [8] 99% | [2]; [8] 99% | [3]; [8] 99% | [4]; [8] 96% | [5]; [8] 99% | [6]; [8] 97%
inactive: [1]; [7] 20% | [2]; [7] 2% | [3]; [7] 18% | [4]; [7] 12% | [5]; [7] 7% | [6]; [7] -11%

N#CC(C#N)N=Nc1cc(Cl)ccc1Cl
active: [1]; [8] 93% | [2]; [8] 87% | [3]; [8] 99% | [4]; [8] 87% | [5]; [8] 96% | [6]; [8] 92%
inactive: [1]; [7] 20% | [2]; [7] 13% | [3]; [7] 16% | [4]; [7] 8% | [5]; [7] 15% | [6]; [7] -2%

CCC/C(=N\NC(=S)N1CCN(c2ccccn2)CC1)c1ccccn1
inactive: [5]; at 50.0 µM unless noted 20.9%
active: [1]; at 50.0 µM unless noted 87.3% | [2]; at 50.0 µM unless noted 90.3% | [3]; at 50.0 µM unless noted 88.8% | [4]; at 50.0 µM unless noted 80.5%

CC(C)NC(=O)N/C=C(\C#N)C(N)=O
active: [1]; [8] 70%
inactive: [1]; [7] 4% | [2]; [7] -1% | [2]; [8] 21% | [3]; [7] 4% | [3]; [8] 63% | [4]; [7] 2% | [4]; [8] 1% | [5]; [7] -3% | [5]; [8] 20% | [6]; [7] -39% | [6]; [8] 16%

Fc1ccc([I+]c2ccc(F)cc2)cc1
inactive: [1]; [7] 12% | [2]; [7] 2% | [2]; [8] 43% | [3]; [7] 24% | [4]; [7] 9% | [4]; [8] 32% | [5]; [7] 33% | [6]; [7] 17%
active: [1]; [8] 89% | [3]; [8] 84% | [5]; [8] 90% | [6]; [8] 81%

CC(C)OC(=O)Nc1cccc(Cl)c1F
inactive: [1]; at 50.0 µM unless noted 15.9% | [2]; at 50.0 µM unless noted -10.8% | [3]; at 50.0 µM unless noted -6.2% | [4]; at 50.0 µM unless noted -0.75% | [5]; at 50.0 µM unless noted 8.2%

Cc1c2cc[n+](C)c(C)c2cc2c1[nH]c1ccccc12
inactive: [1]; at 50.0 µM unless noted 64.8% | [2]; at 50.0 µM unless noted 19.8% | [3]; at 50.0 µM unless noted 34.1% | [4]; at 50.0 µM unless noted 12.8% | [5]; at 50.0 µM unless noted 22.4%

C=C1C(=O)OC2/C=C(\COC(C)=O)CCC(OC(C)=O)C3=CC(OC3=O)C12 (stereo unspecified)
inactive: [1]; at 50.0 µM unless noted -0.4% | [2]; at 50.0 µM unless noted 10.4% | [3]; at 50.0 µM unless noted -22.2% | [4]; at 50.0 µM unless noted -6.5% | [5]; at 50.0 µM unless noted -30.1%

CCN(CC)Cc1cc(O)ccc1NCCCNc1ccnc2cc(Cl)ccc12
inactive: [1]; at 50.0 µM unless noted 49.4% | [2]; at 50.0 µM unless noted 11.1% | [3]; at 50.0 µM unless noted 40.1% | [4]; at 50.0 µM unless noted 16.4% | [5]; at 50.0 µM unless noted -7.05%

CC(CC=O)CC=O
inactive: [1]; [7] 15% | [2]; [7] 3% | [2]; [8] 32% | [3]; [7] 18% | [4]; [7] 3% | [4]; [8] 31% | [5]; [7] -5% | [5]; [8] -7% | [6]; [7] 16%
active: [1]; [8] 82% | [3]; [8] 78% | [6]; [8] 79%

CC(=O)OC(C)C(=O)NCC(C)O (stereo unspecified)
inactive: [1]; [7] -1% | [1]; [8] 3% | [2]; [7] -2% | [2]; [8] 0% | [3]; [7] -2% | [3]; [8] 9% | [4]; [7] -1% | [4]; [8] -7% | [5]; [7] 5% | [5]; [8] 7% | [6]; [7] -33% | [6]; [8] 20%

C/C(=N\NC(=S)N1CCC(N2CCCCC2)CC1)c1ccccn1
active: [1]; at 50.0 µM unless noted 83.8% | [2]; at 50.0 µM unless noted 88.1% | [3]; at 50.0 µM unless noted 88% | [4]; at 50.0 µM unless noted 84.8% | [5]; at 50.0 µM unless noted 86%

CN(C)c1ccc(/C=C\C(=O)c2ccccc2)cc1
active: [3]; [8] 75% | [5]; [8] 77%
inactive: [1]; [7] 7% | [1]; [8] 57% | [2]; [7] 1% | [2]; [8] 28% | [3]; [7] 6% | [4]; [7] 13% | [4]; [8] 15% | [5]; [7] 8% | [6]; [7] 32% | [6]; [8] 53%

Reference: PubChem BioAssay (NCI)
